# HIV RNase H inh-1 – blocks HIV-1 RNase H cleavage of RNA/DNA duplex. P04585. RT-RNase H RNA/DNA duplex cleavage, fluorescence. inhibition, % at 10 µM. hit rate 1.9% among 65,000. AID 565; in the data active = inhibition above about 50%
# HIV RNase H inh-2 – confirmation of HIV-1 reverse transcriptase RNase H inhibitors. shares compounds with HIV RNase H inh-1. Recombinant RT RNase H, fluorescent RNA/DNA duplex cleavage. inhibition, % at 10 µM. hit rate 39% among 1,000. AID 651; in the data active = inhibition above about 48%; inconclusive = no clear call, values can overlap the other calls
# * = called active by the depositor; ? = inconclusive. The entries come from a sample that favours hits as a whole.
SMILES,HIV RNase H inh-1,others
Cc1ccc(NC(=O)CC2SC3=NCCCN3C2=O)c(C)c1 (centres undefined),49,
O=C(CSc1nc2ccccc2c(=O)n1-c1ccc(Cl)cc1)c1ccco1,27,
O=C(COc1ccc(Br)cc1)Nc1ccc(-c2nnc(-c3ccco3)o2)cc1,67*,HIV RNase H inh-2=72*
COc1ccc(CN(Cc2cc3cc4c(cc3[nH]c2=O)OCO4)C(=O)NC2CCCCC2)cc1,0,
COc1ccc(C2=NO[C@@H]3C(=O)N(c4ccc(C)cc4C)C(=O)[C@H]23)cc1OC,54*,HIV RNase H inh-2=-7
Cn1c(=O)c(C(=O)Nc2cccnc2)c(O)c2ccccc21,-13,
O=C(CSc1nnc(Cc2ccccc2)n1-c1ccc(Cl)cc1)N1CCOCC1,0,
O=C(COC(=O)C1CCCCC1)Nc1ccc(N2CCCCC2)cc1,7,
COc1ccc(-n2c(Cc3cccn3C)nnc2SCC(=O)Nc2ccc(C(C)=O)cc2)cc1,-52,
CCCCCC(=O)N1CC2(CC)CN(C(=O)CCCCC)CC(CC)(C1)C2=O,1,
COc1cccc(Cn2c(=S)[nH]c3ccc(N4CCOCC4)cc3c2=O)c1,9,
COc1cccc(C2C(C#N)=C(N)Oc3c2oc(CO)cc3=O)c1OC (centres undefined),-5,
Cc1ccnc2c(N3C(=O)C4C5C=CC(C5)C4C3=O)cccc12 (centres undefined),5,
Cc1ccc(Nc2nnns2)cc1C,9,
COC(=O)C1=C(N)Oc2cc(C)n(CCCn3ccnc3)c(=O)c2C1c1cccc(Cl)c1 (centres undefined),13,
CCOC(=O)C1=C(C)N=c2s/c(=C3\C(=O)Nc4ccccc43)c(=O)n2C1c1ccc2c(c1)OCO2 (centres undefined),86*,HIV RNase H inh-2=67*
CCOC(=O)c1sc(NC(=O)C(CC)Sc2nnc3c4ccccc4n(CC)c3n2)nc1C (centres undefined),26,
C[C@@H]1C[C@H](Nc2ccccc2)c2ccccc2N1C(=O)c1cccnc1,-1,
COc1ccc2ccccc2c1C1CC(=O)N2CN(C3CCCCC3)CSC2=C1C#N (centres undefined),82*,HIV RNase H inh-2=60*
O=C1NC(c2cccs2)Nc2sc3c(c21)CCCC3 (centres undefined),94*,HIV RNase H inh-2=34
CCCc1cc(C(N)=O)c(NC(=O)C2CCCO2)s1 (centres undefined),76*,HIV RNase H inh-2=64*
Cc1ccccc1Nc1nnc(SCC(=O)NC(=O)NCc2ccco2)s1,67*,HIV RNase H inh-2=20
Brc1ccc2[nH]c3nc(SCCN4CCOCC4)nnc3c2c1,3,
CCc1nnc(NC(=O)CN2C(=O)c3ccccc3C2=O)s1,4,
Cc1ccc2c(c1)[nH]c1c(=O)n(CCN3CCCCC3)cnc12,-17,
SMILES,HIV RNase H inh-1,others
CCOC(=O)Cc1csc(NC(=O)Cc2cccs2)n1,9,
N#C/C(C(=O)N1CCOCC1)=C1/SC=C(c2ccccc2)N1c1ccccc1,0,
CC1CCN(C(=O)c2scc3c2OCCO3)CC1,-9,
O=C1CC(c2cc3c(cc2Br)OCO3)C2=C(CCCC2=O)N1 (centres undefined),8,
Cc1ccc(C)n1CCN1CCN(CC(=O)Nc2cc(C(F)(F)F)ccc2Cl)CC1,4,
Oc1ccc(CC2CC3CCN2CC3)cc1O (centres undefined),8,
COc1ccc(NC(=O)Nc2ccccc2C(=O)N2CCCC2)cc1,-20,
CCOc1ccccc1NC(=O)c1ccc2nccnc2c1,-13,
COc1ccc(-c2cc(C(=O)N3CCN(C(c4ccccc4)c4ccccc4)CC3)no2)cc1,-4,
O=C1C2ON(c3ccc(Cl)cc3)C(c3ccco3)C2C(=O)N1c1ccccc1 (centres undefined),-6,
CC(C)c1nnc(NC(=O)c2c(O)c3cccc4c3n(c2=O)CCC4)s1,77*,HIV RNase H inh-2=73*
Cc1ccc(-c2c3c([nH]c(=S)c2C#N)CCCC3)o1,87*,HIV RNase H inh-2=32
CC(C)NC(=O)N(O)C1N(Cc2ccc3c(c2)OCO3)C(=S)SC1(C)C (centres undefined),2,
Cc1cc(C)cc(N(CC(=O)N2CCN(Cc3ccccc3)CC2)S(=O)(=O)c2c(C)noc2C)c1,-4,
O=C(CCSCCC(=O)NCc1cccs1)NCc1cccs1,5,
Cc1cc2n(n1)C(c1ccsc1)Nc1ccccc1-2 (centres undefined),-8,
COc1cccc(-c2nc(CS(=O)CC(=O)NCc3ccc4c(c3)OCO4)c(C)o2)c1 (centres undefined),-6,
O=C(CSc1ncn[nH]1)c1ccccc1,70*,HIV RNase H inh-2=67*
Cc1ccc(-c2cc(C(=O)NCCCn3ccnc3)c3cc(Br)ccc3n2)o1,78*,HIV RNase H inh-2=22
CCOC(=O)c1sc(=S)n(C)c1N,-4,
COc1ccc(Br)cc1C1NC(=O)c2c(sc3c2CCN(C)C3)N1 (centres undefined),-2,
CCc1ccc(NS(=O)(=O)c2cccs2)cc1,-10,
CC1CCN(C(=O)CSc2nnc(Cn3c(=O)sc4ccccc43)n2C)CC1,-11,
CCC(=O)N1CCN(c2ccccc2NC(=O)COc2ccccc2Cl)CC1,-8,
Cn1c(=O)c2c(SCc3ccccn3)nc(-c3ccccc3)nc2n(C)c1=O,-10,
SMILES,HIV RNase H inh-1,others
N#CC1=C(C2CC2)CC(c2ccccc2)C(C#N)=C1N (centres undefined),-63,
Clc1ccc(-c2ccc(-c3nn4c(-c5ccco5)nnc4s3)o2)cc1,99*,HIV RNase H inh-2=?
COC(=O)c1ccccc1S(=O)(=O)Nc1ccc(OC)nc1,-2,
Cc1cc(NC(=O)CSc2nc(-c3ccc(F)cc3)cs2)no1,-2,
COc1ccc(S(=O)(=O)Nc2ccccc2C(F)(F)F)cc1,-16,
CC(=O)Nc1nc2n(n1)C(c1ccc(Cl)cc1)C=C(C)N2 (centres undefined),0,
N#Cc1ccc(-c2cccnc2)nc1SCC(=O)Nc1sc2c(c1C#N)CCC2,90*,HIV RNase H inh-2=42
O=C(CCSCCC(=O)NCc1ccco1)NCc1ccco1,77*,HIV RNase H inh-2=47*
O=C(c1oc2ccccc2c1CSCc1ccccc1)N1CCN(c2ncccn2)CC1,-6,
COc1ccc2[nH]c(=O)c(CNC3CCCCC3)cc2c1,-3,
Cc1cc(C)c(NC2=NCC(=O)N2C2CCCCC2)c(C)c1,-57,
CCCCOc1ccc(/C(N)=N/O)cc1,0,
CCCOC(=O)NC(CC)COC(=O)Nc1cc(C)ccc1C (centres undefined),93*,HIV RNase H inh-2=-1
c1ccc2c(c1)[nH]c1nc(SCCN3CCOCC3)nnc12,83*,HIV RNase H inh-2=0
COc1ccc(CC(=O)Nc2ccc(-c3nc4cc(C)ccc4o3)c(O)c2)cc1OC,48,
Cc1ccc(NC(=O)C2CCN(S(=O)(=O)c3cccc4cccnc34)CC2)nc1,-23,
Cc1cc(NC(=O)CSc2nc3ccccc3[nH]2)no1,-3,
Cc1cc(F)ccc1S(=O)(=O)Nc1ccccc1C(=O)Nc1ccc2[nH]c(=O)[nH]c2c1,-24,
c1ccc2c(c1)nnn2Cc1nnc2sc(-c3ccncc3)nn12,75*,HIV RNase H inh-2=70*
CSc1nc(SCC(=O)NCc2ccco2)c2c3c(sc2n1)CN(C)CC3,10,
O=C(O)c1ccccc1C(=O)Nc1ccccn1,-5,
C[C@@](Cc1ccc(O)c(O)c1)(NN)C(=O)O,3,
Oc1ccc(Br)cc1/C=N/n1cnc2ccccc21,7,

# Screening data deposited in PubChem by University of Pittsburgh Molecular Library Screening Center.
